Screening results: PubChem, ICCB-Longwood Screening Facility, Harvard Medical School
A selection: hits, their analogues and other compounds. The true share with any hit is near 1.4%.
MbtI inh: inhibitors of Mycobacterium tuberculosis siderophore enzyme MbtI; purified MbtI enzyme, fluorescence intensity read-out; inhibition, % (no concentration beside the values); 100,000 tested, 0.89% active; AID 493033; in the data active means inhibition mostly above about 56%, no sharp cut-off; inactive means mostly below about 77%
MenB inh: blocks the Mycobacterium tuberculosis MenB enzyme | P9WNP5 | MenB enzyme assay, absorbance read-out | inhibition, % (no concentration beside the values) | 100,000 tested, 0.43% active | AID 540299; in the data active means inhibition above about 21%, passing the limit was not always enough
AID504770: growth inhibitors of E. coli YBA685 in a screen for V. cholerae RctB (chromosome II replication) inhibitors; E. coli YBA685 rctB-dependent plasmid, OD600 growth, 3 h; active compounds read low; z-score (concentration not given with the values); 130,000 tested, 0.27% active; AID 504770; in the data active means z-score below about -2, passing the limit was not always enough
PV pol inh: poliovirus RNA polymerase inhibition. poliovirus polymerase elongation, fluorescence polarization; active compounds read low. % elongation, % (compound at 16.7 µg/mL). 150,000 tested, 0.66% active; in the data active means % elongation below about 90%
Target sequence (P03300 1749-2209 limits assumed): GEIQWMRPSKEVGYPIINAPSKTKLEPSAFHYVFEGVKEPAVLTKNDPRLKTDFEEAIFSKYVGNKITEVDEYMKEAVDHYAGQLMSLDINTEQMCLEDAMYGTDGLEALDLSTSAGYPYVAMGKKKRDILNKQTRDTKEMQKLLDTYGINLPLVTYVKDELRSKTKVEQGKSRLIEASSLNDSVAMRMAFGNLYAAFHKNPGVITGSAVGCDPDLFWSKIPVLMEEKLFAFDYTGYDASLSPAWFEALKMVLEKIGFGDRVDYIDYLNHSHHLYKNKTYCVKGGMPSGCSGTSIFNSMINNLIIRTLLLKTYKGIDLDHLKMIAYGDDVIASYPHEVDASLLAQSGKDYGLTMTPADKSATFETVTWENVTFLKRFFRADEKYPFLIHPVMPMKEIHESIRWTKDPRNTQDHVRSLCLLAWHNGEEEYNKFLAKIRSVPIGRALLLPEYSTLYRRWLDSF
* hit, by the source's call.

For CC1=NN(c2ccccc2)C(=O)C1C1C(=O)N(c2ccccc2)N=C1C (stereo not given) the results were MbtI inh 5, MenB inh -3, AID504770 -0.5 and PV pol inh 103.
For C=Cc1ccc(C=C)cc1 the results were MbtI inh 72*, MenB inh 23, AID504770 -0.65 and PV pol inh 64*.
Screening Cc1ccc(S(=O)(=O)N(C)c2c(C)ccc(S(=O)(=O)n3nc(C)cc3C)c2C)cc1 returned MbtI inh -4, MenB inh 39*, AID504770 0.2 and PV pol inh 101.
For C=CCOC(=O)c1sc(N2CCCC2=O)c(C(=O)OCC)c1C the results were MbtI inh 8, MenB inh 3, AID504770 -0.4 and PV pol inh 102.
`CCOC(=O)c1cn(C2CC2)c2c(F)c(F)c(F)cc2c1=O` gave MenB inh -12, AID504770 -0.15 and PV pol inh 100.
Screening Cc1ccc2nc(SCc3ccccc3)[nH]c2c1 returned AID504770 1.1.
Screening Cn1c(Cc2ccccc2)nc2ccccc21 returned AID504770 1.
Screening O=C(Nc1ccc(F)cc1)C(Sc1nnc(C2CC2)o1)c1ccccc1 (stereo not given) returned MbtI inh 55*, MenB inh -4, AID504770 -0.4 and PV pol inh 96.
Screening CC(=O)Oc1ccc(OC(C)=O)c(S(=O)(=O)c2ccc(Cl)c(Cl)c2)c1 returned MbtI inh -7, MenB inh -15, AID504770 -0.1 and PV pol inh 104.
For CCC(C)N1CCN(C2CCCCC2)CC1 (stereo not given) the results were MbtI inh -11, MenB inh 44*, AID504770 -0.4 and PV pol inh 100.
`CN1c2ccccc2N(C)C1c1ccc(O)cc1` gave MbtI inh 10, MenB inh -33, AID504770 -1.5 and PV pol inh 83*.
`NC(=S)N(c1ccccc1)c1ccccc1` gave MbtI inh 5, MenB inh 32*, AID504770 1.1 and PV pol inh 101.
`On1ccccc1=S` gave MbtI inh 92*, MenB inh 12, AID504770 -5.3* and PV pol inh 97.
`Nc1cc(Cl)c(N2CCOCC2)cc1N1CCOCC1` gave AID504770 0.25.
`CC/C(C)=N/NC(=O)c1cccc(S(=O)(=O)N(CC)CC)c1` gave MbtI inh -4, MenB inh -40, AID504770 0.95 and PV pol inh 108.
`C1CCC2(CC1)C1=C(CCCC1)Nc1nnnn12` gave MbtI inh 1, MenB inh 32*, AID504770 0.65 and PV pol inh 100.
`COc1ccc(CNCc2cccc(OC)c2)cc1` gave MbtI inh 5, MenB inh 0, AID504770 -0.25 and PV pol inh 89*.
O=C(/C=C/Sc1ccc(Cl)cc1)c1ccccc1 was read as MbtI inh -10, MenB inh -8, AID504770 0.4 and PV pol inh 101.
Screening Cc1[nH]ncc1-c1nc(-c2ccc(Cl)cc2)no1 returned AID504770 -0.05.
Screening CC(C)NS(=O)(=O)c1ccc(OCC(=O)NCc2ccco2)cc1 returned MbtI inh -12 and AID504770 -0.7.
`CC(C)Cn1c(O)c(N=NC(=S)NC(C)C)c2ccccc21` gave MbtI inh -71, MenB inh -112, AID504770 0.55 and PV pol inh 97.
Screening CCN1CCCC1CNc1cc(C)c2ccc(C)cc2n1 (stereo not given) returned MbtI inh 4, MenB inh -20, AID504770 -1.2 and PV pol inh 88*.
Screening O=C(/C=C(\O)c1ccccc1)C(F)(F)C(F)F returned MbtI inh 17, MenB inh -21, AID504770 -3.5* and PV pol inh 98.
For CN(C)[C@@H]1C(=O)C(C(N)=O)=C(O)[C@@]2(O)C(=O)C3=C(O)c4c(O)cccc4[C@@](C)(O)[C@H]3[C@H](O)[C@@H]12 the results were MbtI inh -12, MenB inh -27, AID504770 -3.9* and PV pol inh 100.
`CC(C)(C)Sc1ccc(SC#N)s1` gave MbtI inh 81*, MenB inh -32, AID504770 0.75 and PV pol inh 95.
Screening O=C(CN(Cc1ccccc1)C(=O)Cn1nnc(-c2ccc(F)cc2)n1)NC1CCCC1 returned MbtI inh -11, MenB inh -39, AID504770 -0.4 and PV pol inh 103.
`O=C(NC1CCCCC1O)c1ccccc1C(F)(F)F` (stereo not given) gave MbtI inh 166, MenB inh 0, AID504770 -1.2 and PV pol inh 102.
For N#CSc1ccc(NCCO)cc1C(F)(F)F the results were MbtI inh 58*, MenB inh -31, AID504770 -0.2 and PV pol inh 103.
For O=C1N=C(N2CCCCC2)S/C1=C\c1cccs1 the results were MenB inh -9, AID504770 -0.9 and PV pol inh 107.
Screening COc1ccc(NC(=O)Cn2cc(C#N)c3ccccc32)cc1 returned MbtI inh -11, MenB inh -1, AID504770 0.15 and PV pol inh 99.
For N#Cc1c(NCSCc2ccccc2)sc2c1CCCCC2 the results were MenB inh -12, AID504770 -0.15 and PV pol inh 69*.
`CC(=O)Nc1ccccc1OCCOc1ccccc1NC(C)=O` gave AID504770 -0.35.
Screening CCN(Cc1ccc(/C=C2\C(=O)Nc3ccccc32)o1)S(C)(=O)=O returned MbtI inh 5, MenB inh -180, AID504770 1.5 and PV pol inh 107.
For CCN(CC)CCNC(=O)c1ccc2c(=O)n3nc(Nc4ccccc4)sc3nc2c1 the results were PV pol inh 81*.
CC1=CC(=O)C(CCOCCC2=CC(=O)C(C)=CC2=O)=CC1=O was read as MbtI inh 100*, MenB inh -4, AID504770 0.75 and PV pol inh 101.
Screening O=C(c1cccnc1Nc1ccccc1F)N1CCCCC1 returned MbtI inh 8, MenB inh 39*, AID504770 1.1 and PV pol inh 100.
For CSC1=NSC2=NC(=O)/C(=C\c3cccs3)C(=N)N12 the results were MbtI inh 100*, MenB inh -61, AID504770 -0.85 and PV pol inh 99.
`CCCN1C(=O)/C(=C/c2ccc(C)o2)NC1=S` gave MbtI inh 63*, MenB inh -74, AID504770 -0.1 and PV pol inh 101.
